Laboratory results as given in PubChem BioAssay (EPA / NIEHS).
The source made the active and inactive calls. The calls were made as follows: active = hit-call score of the fitted dose curve at least 0.9, where 1 is the maximum; inactive = score below 0.9.

Experiments:
[1] = ATG_EGR_CIS: Attagene CIS-FACTORIAL HepG2 Assay for human Early Growth Response 1 (EGR1) (AID 2282938); conditions: HepG2 Attagene CIS-FACTORIAL EGR reporter mRNA; actives raise or lower the signal
Summary of the method: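 After 24 h compound exposure, RNA from reporter-transfected HepG2 cells was reverse-transcribed, PCR-amplified, fluorescently labelled and resolved by capillary electrophoresis. EGR1 reporter transcript changes, up or down, were fitted against DMSO, reflecting endogenous transcription-factor activity.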

[2] = ATG_M_19_CIS: Attagene CIS-FACTORIAL HepG2 Assay for M19 Transcription Factor (Internal Marker) (AID 2282939); conditions: HepG2 Attagene CIS-FACTORIAL M19 internal marker reporter; actives raise or lower the signal
Summary of the method: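 In this multiplexed cell assay, transiently transfected HepG2 reporter units report endogenous transcription-factor activity; after 24 hours of treatment, labelled reporter cDNA fragments are quantified by capillary electrophoresis and fitted bidirectionally against DMSO.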

[3] = ATG_ERE_CIS: Attagene CIS-FACTORIAL HepG2 Assay for Estrogen Response Element (ERE) (AID 2282940); conditions: HepG2 ERE cis-reporter, Attagene RNA transcript; actives raise or lower the signal
Summary of the method: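 Measuring endogenous transcription factor output, the assay doses transfected HepG2 cells for 24 hours and quantifies reporter transcripts by fluorescent RT-PCR and capillary electrophoresis, with DMSO as baseline.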

[4] = ATG_Ets_CIS: Attagene CIS-FACTORIAL HepG2 Assay for human Erythroblast Transformation Specific (ETS) (AID 2282941); conditions: HepG2 ETS cis-reporter transcription; AC50: actives raise or lower the signal unless noted; outcome: actives raise or lower the signal unless noted
Summary of the method: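 After transient cis-reporter transfection, HepG2 cells receive test chemical for 24 h. Reporter mRNA levels, measured by RT-PCR and capillary electrophoresis fluorescence, are analysed bidirectionally relative to the DMSO baseline.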

[5] = molecular target: Hepatocyte nuclear factor 3-beta (Homo sapiens) (UniProt Q9Y261); test: ATG_FoxA2_CIS: Attagene CIS-FACTORIAL HepG2 Assay for human Forkhead box A2 (FOXA2) (AID 2282942); conditions: HepG2 cis-reporter transcription factor activity, 24 h; actives raise or lower the signal
Sequence of Hepatocyte nuclear factor 3-beta (Homo sapiens) (Q9Y261 whole entry, looked up): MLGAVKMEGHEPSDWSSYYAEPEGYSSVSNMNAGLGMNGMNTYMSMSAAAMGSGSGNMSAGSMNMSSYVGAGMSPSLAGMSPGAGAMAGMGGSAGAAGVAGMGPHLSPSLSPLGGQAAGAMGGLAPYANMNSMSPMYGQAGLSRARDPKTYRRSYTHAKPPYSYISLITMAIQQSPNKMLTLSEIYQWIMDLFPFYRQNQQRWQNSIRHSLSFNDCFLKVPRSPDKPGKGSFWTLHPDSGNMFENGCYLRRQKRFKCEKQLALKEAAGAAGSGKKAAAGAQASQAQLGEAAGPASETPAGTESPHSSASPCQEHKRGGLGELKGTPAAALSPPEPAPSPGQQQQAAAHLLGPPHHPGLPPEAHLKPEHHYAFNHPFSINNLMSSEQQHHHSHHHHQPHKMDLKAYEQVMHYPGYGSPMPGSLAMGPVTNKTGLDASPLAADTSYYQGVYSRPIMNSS
Summary of the method: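 Endogenous transcription factor activity is captured via cis-element-driven reporter transcripts in transfected HepG2. Total RNA taken at 24 h post-dosing; labelled RT-PCR products resolved by capillary electrophoresis. Gain or loss fitted versus DMSO.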

[6] = ATG_FoxO_CIS: Attagene CIS-FACTORIAL HepG2 Assay for human Forkhead box O (FoxO) (AID 2282943); conditions: HepG2 Attagene cis-reporter, FoxO element, mRNA; actives raise or lower the signal
Summary of the method: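 Values reflect reporter mRNA induction or loss in HepG2 cells 24 h post-dosing, fitted bidirectionally with DMSO as negative control and baseline. Detection used RT-PCR and fluorescence capillary electrophoresis.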

[7] = ATG_GATA_CIS: Attagene CIS-FACTORIAL HepG2 Assay for human GATA Binding Protein (AID 2282944); conditions: HepG2 GATA cis-element reporter, Attagene multiplex mRNA; actives raise or lower the signal
Summary of the method: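 Measures endogenous transcription factor-driven reporter mRNA in HepG2 cells transiently carrying cis-regulated constructs. 24 h dosing; RNA via oligo(dT) reverse transcription, PCR, HpaI digestion, capillary electrophoresis; fitted relative to DMSO.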

[8] = ATG_GLI_CIS: Attagene CIS-FACTORIAL HepG2 Assay for human Zinc Finger Protein GLI1 (AID 2282945); conditions: HepG2, Attagene cis-factorial reporter mRNA, GLI element; actives raise or lower the signal
Summary of the method: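 HepG2 cells transiently transfected with cis-promoter multiplexed reporter units report endogenous transcription factor activity. After 24 h chemical exposure, reporter mRNA was quantified by RT-PCR, 6-FAM labelling, HpaI digestion and capillary electrophoresis, with bidirectional fitting against DMSO.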

[9] = molecular target: Bile acid receptor (Homo sapiens) (UniProt Q96RI1); test: ATG_IR1_CIS: Attagene CIS-FACTORIAL HepG2 Assay for human Nuclear Receptor Subfamily 1 Group H Member 4 (NR1H4), IR1 submotif (AID 2282946); conditions: IR1 reporter transcription, actives raise or lower the signal
Sequence of Bile acid receptor (Homo sapiens) (Q96RI1 whole entry, looked up): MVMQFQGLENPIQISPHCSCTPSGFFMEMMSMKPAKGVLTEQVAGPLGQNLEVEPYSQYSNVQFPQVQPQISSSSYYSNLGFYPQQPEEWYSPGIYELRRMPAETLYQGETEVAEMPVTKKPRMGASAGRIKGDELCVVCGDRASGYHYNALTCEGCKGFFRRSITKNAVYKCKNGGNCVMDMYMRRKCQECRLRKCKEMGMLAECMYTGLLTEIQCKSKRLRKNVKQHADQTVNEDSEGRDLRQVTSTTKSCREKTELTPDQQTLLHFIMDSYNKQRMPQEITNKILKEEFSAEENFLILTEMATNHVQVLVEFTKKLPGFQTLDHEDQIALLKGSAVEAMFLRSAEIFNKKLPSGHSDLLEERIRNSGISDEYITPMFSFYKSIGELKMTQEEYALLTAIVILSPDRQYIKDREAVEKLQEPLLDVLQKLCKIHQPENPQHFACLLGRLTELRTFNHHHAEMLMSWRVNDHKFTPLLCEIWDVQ
Summary of the method: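 Transient MRTU transfection, HepG2; 24 h dosing; RNA → RT-PCR → 6-FAM primer extension → HpaI digest → capillary electrophoresis fluorescence. Gain/loss of signal fitted relative to DMSO.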

[10] = ATG_GRE_CIS: Attagene CIS-FACTORIAL HepG2 Assay for human Glucocorticoid Response Elements (GRE) (AID 2282947); conditions: HepG2 GRE cis-reporter, Attagene multiplex mRNA; AC50: actives raise or lower the signal unless noted; outcome: actives raise or lower the signal unless noted
Summary of the method: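 HepG2 cells transiently transfected with multiple cis-promoter reporter units measure endogenous TF activity; 24 h compound exposure. Reporter mRNA quantified by RT-PCR, FAM labelling, HpaI digestion and capillary electrophoresis; bidirectional fit vs DMSO baseline.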

[11] = ATG_ISRE_CIS: Attagene CIS-FACTORIAL HepG2 Assay for human Interferon Regulatory Factor 1 (IRF1) binding to an Interferon-Stimulated Response Element (ISRE) (AID 2282948); conditions: HepG2 ISRE cis-reporter (Attagene), mRNA transcription readout; actives raise or lower the signal
Summary of the method: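 Quantitation relies on labelled RT-PCR fragments separated by capillary electrophoresis. Human HepG2 cells bearing cis-promoter reporter constructs were treated 24 h; DMSO served as baseline for bidirectional fitting.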

[12] = ATG_M_32_CIS: Attagene CIS-FACTORIAL HepG2 Assay for M32 Transcription Factor (Internal Marker) (AID 2282949); conditions: HepG2 Attagene cis-factorial M32 reporter, mRNA; actives raise or lower the signal;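 also: background control marker of the multiplexed CIS panel rather than a real target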
Summary of the method: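 Following 24 h chemical exposure of HepG2 cells transiently expressing cis-promoter reporter constructs, reporter transcript levels were determined by RT-PCR with fluorescent labelling and capillary electrophoresis, then fitted bidirectionally against DMSO.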

[13] = ATG_M_06_CIS: Attagene CIS-FACTORIAL HepG2 Assay for M06 Transcription Factor (Internal Marker) (AID 2282950); conditions: HepG2 Attagene CIS-FACTORIAL M06 internal marker reporter; actives raise or lower the signal
Summary of the method: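 One of many multiplexed endpoints: HepG2 reporter mRNA after 24 h dosing, detected by RT-PCR and capillary electrophoresis fluorescence; gain or loss of signal analysed against DMSO.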

[14] = molecular target: Hypoxia-inducible factor 1-alpha (Homo sapiens) (UniProt Q16665); test: ATG_HIF1a_CIS: Attagene CIS-FACTORIAL HepG2 Assay for human Hypoxia Inducible Factor 1 (HIF1A) (AID 2282951); conditions: HepG2 Attagene cis-factorial HIF1a reporter transcription; actives raise or lower the signal
Sequence of Hypoxia-inducible factor 1-alpha (Homo sapiens) (Q16665 whole entry, looked up): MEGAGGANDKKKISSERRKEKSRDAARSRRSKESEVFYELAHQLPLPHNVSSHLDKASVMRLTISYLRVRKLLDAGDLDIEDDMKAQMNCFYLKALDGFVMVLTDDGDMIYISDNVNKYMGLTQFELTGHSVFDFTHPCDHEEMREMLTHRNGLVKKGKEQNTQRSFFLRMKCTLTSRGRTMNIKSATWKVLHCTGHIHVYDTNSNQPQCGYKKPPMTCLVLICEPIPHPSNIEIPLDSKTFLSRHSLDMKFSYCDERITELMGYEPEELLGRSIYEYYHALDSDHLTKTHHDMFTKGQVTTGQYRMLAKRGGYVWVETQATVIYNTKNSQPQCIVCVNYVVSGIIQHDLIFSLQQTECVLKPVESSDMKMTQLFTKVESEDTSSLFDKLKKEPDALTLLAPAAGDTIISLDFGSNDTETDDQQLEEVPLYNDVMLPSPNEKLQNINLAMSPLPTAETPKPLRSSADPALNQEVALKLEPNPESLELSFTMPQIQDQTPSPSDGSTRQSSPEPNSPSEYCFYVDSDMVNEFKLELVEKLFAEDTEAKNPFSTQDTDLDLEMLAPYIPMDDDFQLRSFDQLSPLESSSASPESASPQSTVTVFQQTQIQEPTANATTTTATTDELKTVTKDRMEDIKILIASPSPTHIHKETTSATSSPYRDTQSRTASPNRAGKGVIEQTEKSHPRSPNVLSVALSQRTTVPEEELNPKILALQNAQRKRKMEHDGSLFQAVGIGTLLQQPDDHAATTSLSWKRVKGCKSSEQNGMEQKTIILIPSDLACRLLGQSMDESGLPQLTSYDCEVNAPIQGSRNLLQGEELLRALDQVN
Summary of the method: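 Activity is fitted in both directions relative to DMSO. Reporter transcripts are read by RT-PCR, fluorescent primer extension and capillary electrophoresis after 24 h chemical treatment. The cells are HepG2 carrying transiently transfected cis-element-driven reporter units responding to endogenous factors.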

[15] = molecular target: Hepatocyte nuclear factor 6 (Homo sapiens) (UniProt Q9UBC0); test: ATG_HNF6_CIS: Attagene CIS-FACTORIAL HepG2 Assay for human Hepatocyte Nuclear Factor 6 (HNF6) (AID 2282952); conditions: HepG2 Attagene cis-factorial HNF6 reporter transcription; actives raise or lower the signal
Sequence of Hepatocyte nuclear factor 6 (Homo sapiens) (Q9UBC0 whole entry, looked up, the tested form may be a part): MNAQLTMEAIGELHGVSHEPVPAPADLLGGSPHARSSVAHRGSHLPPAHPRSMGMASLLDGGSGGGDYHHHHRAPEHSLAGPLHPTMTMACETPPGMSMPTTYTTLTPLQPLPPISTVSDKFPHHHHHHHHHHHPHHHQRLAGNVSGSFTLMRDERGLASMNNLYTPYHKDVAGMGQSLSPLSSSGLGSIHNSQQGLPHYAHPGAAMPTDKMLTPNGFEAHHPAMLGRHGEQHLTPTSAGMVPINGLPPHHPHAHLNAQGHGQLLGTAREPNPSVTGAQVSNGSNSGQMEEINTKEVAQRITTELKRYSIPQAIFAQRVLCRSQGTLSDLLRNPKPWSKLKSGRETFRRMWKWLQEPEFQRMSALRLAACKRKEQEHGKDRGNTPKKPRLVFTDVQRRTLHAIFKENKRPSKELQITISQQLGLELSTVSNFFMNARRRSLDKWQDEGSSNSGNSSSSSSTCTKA
Summary of the method: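 Reporter mRNA induction or loss in HepG2 after 24 h exposure; transient cis-MRTU transfection; fragments quantified by capillary electrophoresis; bidirectional analysis, DMSO as negative control.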

[16] = molecular target: Heat shock factor protein 1 (Homo sapiens) (UniProt Q00613); test: ATG_HSE_CIS: Attagene CIS-FACTORIAL HepG2 Assay for human Heat Shock Transcription Factor 1 (HSE) (AID 2282953); conditions: HepG2 HSE cis-reporter, Attagene RNA transcription; actives raise or lower the signal
Sequence of Heat shock factor protein 1 (Homo sapiens) (Q00613 whole entry, looked up): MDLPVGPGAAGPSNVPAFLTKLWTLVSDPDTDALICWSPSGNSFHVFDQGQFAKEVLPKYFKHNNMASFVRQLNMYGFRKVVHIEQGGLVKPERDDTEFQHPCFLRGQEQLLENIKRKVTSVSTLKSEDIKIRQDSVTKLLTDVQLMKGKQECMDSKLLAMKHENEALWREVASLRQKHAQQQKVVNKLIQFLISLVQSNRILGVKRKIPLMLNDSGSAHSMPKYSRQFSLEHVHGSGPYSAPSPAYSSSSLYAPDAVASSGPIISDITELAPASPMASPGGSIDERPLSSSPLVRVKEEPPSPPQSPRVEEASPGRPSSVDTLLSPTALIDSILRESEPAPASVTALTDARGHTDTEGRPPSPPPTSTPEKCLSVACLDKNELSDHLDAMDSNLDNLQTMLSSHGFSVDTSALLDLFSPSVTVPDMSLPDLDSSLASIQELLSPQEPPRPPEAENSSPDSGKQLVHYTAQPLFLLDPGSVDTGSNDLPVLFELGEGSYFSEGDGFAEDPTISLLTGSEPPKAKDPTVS
Summary of the method: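 Using HepG2 with transfected cis-driven reporter constructs, compound effects on endogenous factor activity are scored as reporter mRNA change at 24 h. Detection: RT-PCR, HpaI digestion, capillary electrophoresis; bidirectional fitting to DMSO.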

[17] = ATG_MRE_CIS: Attagene CIS-FACTORIAL HepG2 Assay for human Metal Responsive Element (MRE) (AID 2282954); conditions: HepG2 MRE cis-reporter transcription, Attagene multiplex; actives raise or lower the signal
Summary of the method: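 HepG2 cells transiently transfected with multiple cis-element reporter units measure endogenous MTF1-driven transcription. After 24 h compound exposure, reporter mRNA is quantified by RT-PCR with 6-FAM labelling, HpaI digestion and capillary electrophoresis; bidirectional fits versus DMSO.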

[18] = ATG_PBREM_CIS: Attagene CIS-FACTORIAL HepG2 Assay for human Phenobarbital-responsive Enhancer Module (PBREM) (AID 2282955); conditions: HepG2 PBREM cis-reporter, Attagene multiplexed transcription; actives raise or lower the signal
Summary of the method: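 Endogenous transcription factor activity was read from reporter transcripts in transiently transfected human HepG2 liver cells after 24 h dosing. RT-PCR products were fluorescently labelled, HpaI-cut and sized by capillary electrophoresis; activity fitted bidirectionally against DMSO baseline.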

[19] = molecular target: Paired box protein Pax-6 (Homo sapiens) (UniProt P26367); test: ATG_Pax6_CIS: Attagene CIS-FACTORIAL HepG2 Assay for human Paired Box 6 (PAX6) (AID 2282956); conditions: HepG2 CIS-FACTORIAL PAX6 reporter transcription, RNA readout; actives raise or lower the signal
Sequence of Paired box protein Pax-6 (Homo sapiens) (P26367 whole entry, looked up): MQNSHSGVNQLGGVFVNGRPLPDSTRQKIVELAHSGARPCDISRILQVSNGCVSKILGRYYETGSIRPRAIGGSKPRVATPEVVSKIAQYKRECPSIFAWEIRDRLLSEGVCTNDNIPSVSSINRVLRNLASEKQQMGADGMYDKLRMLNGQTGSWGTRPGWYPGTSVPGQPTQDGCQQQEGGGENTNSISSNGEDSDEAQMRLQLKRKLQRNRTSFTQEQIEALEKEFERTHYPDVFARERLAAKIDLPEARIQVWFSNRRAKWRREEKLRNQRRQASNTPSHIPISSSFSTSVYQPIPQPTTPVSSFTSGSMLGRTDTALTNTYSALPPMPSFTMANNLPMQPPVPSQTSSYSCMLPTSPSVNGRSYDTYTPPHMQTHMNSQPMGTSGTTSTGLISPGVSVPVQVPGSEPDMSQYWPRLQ
Summary of the method: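 After twenty-four hours of chemical exposure, transfected HepG2 cells are harvested for RNA. Cis-promoter reporter transcripts are amplified, fluorescently labelled and sized by capillary electrophoresis, with gain and loss of signal scored against DMSO.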

[20] = ATG_PXRE_CIS: Attagene CIS-FACTORIAL HepG2 Assay for human Pregnane X Receptor Element (PXRE) (AID 2282957); conditions: HepG2 Attagene CIS-FACTORIAL PXRE reporter, mRNA; actives raise or lower the signal
Summary of the method: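 Transiently transfected HepG2 cells were dosed and incubated for 24 h. RNA was then isolated, DNase-treated, reverse-transcribed and reporter sequences amplified. Labeled, HpaI-digested fragments were quantified by capillary electrophoresis against DMSO.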

Measured: AC50

NC(C(F)(F)F)C(F)(F)F
inactive: all assays above

CCCCCCCCCCCCOC(=O)c1cc(O)c(O)c(O)c1
active: [11] 11.1 µM | [14] 6.75 µM | [16] 8.12 µM | [17] 18.5 µM | [18] 21.3 µM | [20] 2.94 µM
not listed: [15]
inactive: all other assays above

COC(=O)C(F)(F)C(F)(F)C(F)(F)C(F)(F)C(F)(F)F
not listed: [18]
inactive: all other assays above

O=C1C=CC(=O)N1c1cccc(N2C(=O)C=CC2=O)c1
not listed: [11]
inactive: all other assays above

COC(=O)C(F)(F)C(F)(F)C(F)(F)F
not listed: [16] | [18]
inactive: all other assays above

O=C(O)CCC(F)(F)C(F)(F)C(F)(F)C(F)(F)C(F)(F)F
not listed: [15]
inactive: all other assays above

CCO[Si](CCC1CCC2OC2C1)(OCC)OCC (stereo not drawn)
not listed: [11]
inactive: all other assays above
